Screening results: PubChem, National Center for Advancing Translational Sciences (NCATS)
FBPA Giardia inh – inhibitors of Giardia lamblia fructose-1,6-bisphosphate aldolase. A8B2U2. purified Giardia FBPA. Potency, µM (doses to about 59.6 µM), for inactives: top-dose activity, negative = inhibition, most hits filed as inhibitors. 0.71% of 290,000 active; also: potency is read from the fitted curve at half-maximal effect; nearly all actives have a fitted effect of over 55% in size
Target sequence (A8B2U2 whole entry, looked up): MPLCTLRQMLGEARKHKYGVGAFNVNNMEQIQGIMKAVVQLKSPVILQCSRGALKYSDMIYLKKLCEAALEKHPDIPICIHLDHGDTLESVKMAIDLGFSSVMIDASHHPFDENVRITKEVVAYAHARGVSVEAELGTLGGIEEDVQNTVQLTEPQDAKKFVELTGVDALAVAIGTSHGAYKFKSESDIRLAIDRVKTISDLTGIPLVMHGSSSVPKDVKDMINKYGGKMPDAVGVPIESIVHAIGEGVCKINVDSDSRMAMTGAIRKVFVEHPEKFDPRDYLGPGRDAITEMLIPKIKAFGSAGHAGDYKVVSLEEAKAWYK
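Giardia FBPA (40 nM reagent) was preincubated 10 min at RT with compound (up to 57.5 uM final), then substrate plus GAPDH/TPI/NAD/arsenate coupling system with diaphorase/resazurin was added; resorufin fluorescence (525/598 nm) was read after 20 min.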
FMDV antiviral – foot and mouth disease virus antiviral activity; FMDV antiviral cell-based qHTS; Potency, µM (top dose mostly 57.9 µM), inactives show at the highest dose activity change, negative = inhibition, actives largely listed as inhibitors; 1.2% of 410,000 active; AID 1159524; calls by dose curve; tested in HEK293T cells; also: read-out not given here; potency is read from the fitted curve at half-maximal effect; nearly all actives have a fitted effect of over 45% in size
HCMV inh – human cytomegalovirus inhibition; activity change, negative = inhibition, % at 57.5 µM; AID 1259415; HFF cells, HCMV-luciferase reporter, 72 h; stronger effect = lower value; 4.5% of 410,000 active; in the data active = activity change below about -60%; inconclusive = no clear call, values can overlap the other calls; inactive = above about -39%
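Two-dose cell screen: HFF monolayers treated with compounds and infected with luciferase-expressing HCMV at 1 PFU/cell, 72 h at 37C, then lysed for luciferase measurement.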
Sm TGR inh – inhibitors of Schistosoma mansoni thioredoxin glutathione reductase; Q962Y6; purified TGR, DTNB reduction, TNB absorbance 405 nm; Potency, µM (doses to about 114 µM), for the others: top-dose activity change, negative = inhibition, hits mostly inhibitors; 3% of 360,000 active; AID 485364; also: potency is read from the fitted curve at half-maximal effect; nearly all actives have a fitted effect of over 60% in size
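TGR 20 nM + NADPH 100 uM (dispensed conc.), cpd preinc 15 min RT; start with NADPH (500 uM addition) then DTNB (15 mM addition). Kinetic TNB absorbance, 405 nm filter. Four-parameter Hill fit across titration.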
RE007 growth inh – less growth of the S. pombe RE007 Vpr strain. S. pombe RE007 Vpr strain, BacTiter-Glo ATP luminescence, 24 h. Potency, µM (series often up to 92.2 µM), for inactives: at the highest dose activity change, negative = less growth, actives largely listed as inhibitors. 0.21% of 360,000 active. AID 651644; active = well fitted falling curve with a large enough effect; inconclusive = small, poorly fitted or top-dose-only effect; inactive = no such curve, though single readings can be large or run the other way; also: potency is read from the fitted curve at half-maximal effect; nearly all actives have a fitted effect of over 50% in size
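Fission yeast RE007 carrying one integrated HIV-1 vpr copy, seeded at OD 0.01 in PMG+AL medium with 23 nL pinned compound. Grown 24 h at 30 degrees; viability read by BacTiter-Glo luminescence after 5 min.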
TbPYK inhibitor – T. brucei pyruvate kinase inhibition. 0.12% of 410,000 active. AID 624173. Potency, µM (highest dose often 76.8 µM), without a hit: at the highest dose activity, negative = inhibition, hits mostly inhibitors. TbPYK enzyme, Kinase-Glo Plus ATP luminescence, 45 min. Q57TT1; also: potency is read from the fitted curve at half-maximal effect; nearly all actives have a fitted effect of over 50% in size
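Readout: single end-point luminescence (Kinase-Glo Plus, 10 min). Reaction conditions were TbPYK/substrate plus 130 uM ADP, 45 min at RT, pH 7.2 TEA buffer. No-enzyme wells served as controls, and data were normalized before concentration-response fitting.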
Starred values were filed as active, the others as inactive; ? = inconclusive; . = no result given. Most compounds without a hit are left out; they make up all but 7.7% or so of the library. Unless noted, calls follow the shape of the dose curve; as a rule, active = well fitted curve in the direction sought with a large enough effect; inconclusive = small, poorly fitted or top-dose-only effect, or another doubt; inactive = no such curve, though single readings can be large; an effect the other way counts as inactive or inconclusive. % is scaled to controls: 0 for no effect and ±100 for the full control effect.

SMILES	FBPA Giardia inh	FMDV antiviral	HCMV inh	Sm TGR inh	RE007 growth inh	TbPYK inhibitor
Cc1ccc(S(=O)(=O)NCCSCc2ccco2)cc1	-2%	33%	-29	?	5%	2%
CCC(C)NC(=S)Nc1ccccc1 (stereo not given)	-2%	3%	-6	11%	0%	3%
COc1cccc(CNS(=O)(=O)c2ccc(S(=O)(=O)N3CCCC3)cc2)c1	7.9µM*	-12%	7	45µM*	18%	-3%
CCCn1c(NC(=O)c2ccc([N+](=O)[O-])o2)nc2ccccc21	.	-9%	-63*	-33%	-10%	-14%
CCn1c(-c2ccccc2)c(C(=O)CCl)c2ccccc21	8%	18µM*	-100*	18µM*	-8%	0%
COC(=O)c1ccccc1NC(=O)c1sc(N)nc1C	3%	-8%	-101*	3%	-1%	2%
COc1ccc(C2c3c(-c4ccccc4O)n[nH]c3C(=O)N2CCc2ccc(OC)c(OC)c2)cc1 (stereo not given)	0%	?	-32	0%	-11%	2%
CC(=O)Nc1nc2cc3c(cc2s1)OCO3	1%	47%	-5	-1%	-11%	-9%
O=C(NN1C(=O)/C(=C/C=C/c2ccco2)SC1=S)c1ccccc1O	-11%	-5%	-18	2.8µM*	?	-10%
O=C(CNC(=O)c1ccc(Br)cc1)c1ccccc1	7%	56%	-40	-8%	1%	1%
CCC(C)NC(=O)CSCc1nc(-c2ccc(C)cc2)oc1C (stereo not given)	.	-11%	-24	-22%	.	4%
COc1ccc(S(=O)(=O)NCCSCc2ccco2)cc1OC	-2%	.	8	11µM*	4%	-3%
CS(=O)(=O)c1ccc(C(=O)Nc2ccc(N3CCOCC3)cc2)c(Cl)c1	6%	13%	-34	-16%	-4%	2%
COCCNCC(=O)Nc1ccc(C)c(S(=O)(=O)N2CCCCC2)c1	?	2%	-5	6%	-1%	17%
CCOC(=O)c1nnn(-c2nonc2-n2cccc2)c1CCl	17%	14µM*	?	8.9µM*	-12%	3%
CC(=O)OC1CC2CCC1(C)C2(C)C (stereo not given)	-1%	.	.	.	.	-9%
O=[N+]([O-])/C=C\c1ccc(N2CCOCC2)cc1	.	18µM*	-27	.	?	-15%
O=C(OCc1cc(=O)n2nc(-c3cccs3)sc2n1)c1ccccc1	.	37%	16	1%	.	-3%
COc1ccccc1-c1nnc(NC(C)=O)s1	3%	6%	35	1%	-30%	11%
COc1ccc(C(=O)N2CCN(Cc3cc(=O)n4nc(-c5ccccc5C)sc4n3)CC2)cc1OC	.	7%	9	-2%	.	6%
CCOc1ccccc1NC(=O)CSc1nc(=O)n(CCN2CCOCC2)c2c1CCCC2	.	1%	-81*	5%	-11%	-5%
O=C(CCS(=O)(=O)c1cccc2nonc12)NCc1ccc(Cl)cc1	0%	-9%	-19	35µM*	-4%	2%
S=C(NN=C(c1ccccc1)c1ccccn1)N(Cc1ccccn1)Cc1ccccn1	.	-20%	-97*	.	12%	?
COCCN(CC(=O)NC1CCCCC1)C(=O)/C=C/C(=O)c1ccc(OC)cc1O	1%	3.2µM*	-112*	-14%	-8%	?
COc1ccc(C(=O)Nc2ccc(N3CCCC3)cc2)cc1	-16%	17%	34	56µM*	-22%	-11%
SMILES	FBPA Giardia inh	FMDV antiviral	HCMV inh	Sm TGR inh	RE007 growth inh	TbPYK inhibitor
COc1ccc(-c2ccc(C(C)=O)cc2)cc1[C@H]1[C@H]2C=CC[C@@H](C)[C@@H]2C(=O)N1Cc1ccccc1	-1%	9%	-90*	?	3%	3%
CCOC(=O)/C(C(C)=O)=C1\OC(=O)c2ccccc21	11%	4%	18	20µM*	-4%	-4%
Cc1ccc(-c2csc(N(CCO)CCCn3c(C(F)(F)F)nc4ccccc43)n2)cc1	-23%	?	-64*	-4%	-18%	1%
CCOC(=O)C1(Cc2ccc(OC)cc2)CCN(C(=O)c2sc(C)nc2C)CC1	4%	1%	?	-14%	6%	-3%
Cn1nnnc1Sc1ncnc2scc(-c3ccc4c(c3)OCO4)c12	.	0%	-86*	.	.	-5%
CCOc1ccccc1-n1c(SCC(=O)Nc2ccccc2C(=O)O)nc2ccccc2c1=O	10%	?	-81*	15%	5%	1%
COc1ccc2cc3c(N)nn(C(=O)Cc4ccc(Cl)cc4)c3nc2c1	-2%	-3%	-67*	0%	-8%	0%
CCS(=O)(=O)N1CCc2cc(C(=O)N3CCN(c4ccccc4)CC3)ccc21	.	-7%	19	22%	.	-8%
COc1ccc(NC(=O)c2c(NCc3ccc(N(C)C)cc3)sc3c2CCC3)cc1	.	11%	28	32µM*	.	?
CCC[C@H]1[C@@H](NS(=O)(=O)c2ccc(Cl)cc2)CC[C@@]23CCCN2C(=O)CCC[C@@H]13	.	.	-17	.	.	.
COC(=O)C1=C(C)N(C)C(=O)NC1c1c(OC)ccc2ccccc12 (stereo not given)	-6%	-2%	-13	-2%	-1%	-20%
O=C(O)c1ccccc1N/C=C\[N+](=O)[O-]	?	7%	-6	28µM*	-25%	-19%
COc1ccc(OC)c(NS(=O)(=O)c2ccc3c(c2)n(C)c(=O)n3C)c1	-17%	22%	54	1%	12%	-1%
CCOC(=O)N1CCN(C(=O)c2ccc(Oc3ccc([N+](=O)[O-])cc3)cc2)CC1	-7%	?	-83*	9%	32%	2%
COc1ccc(OCC(=O)Nc2nnc3n2CCS3)cc1	.	0%	3	61%	.	-4%
Cc1cccc(S(=O)Cc2ccc(C(=O)N3CCOCC3)o2)c1 (stereo not given)	.	-5%	17	45µM*	8%	-7%
CCc1ccc(S(=O)(=O)/N=C2\C=C(NS(=O)(=O)c3ccccc3)C(=O)c3ccccc32)cc1	?	71%	-36	?	-18%	-10%
CCOc1ccc(NC(=O)c2cc(OC)nc3ccccc23)cc1	10%	-5%	-64*	-9%	-5%	0%
COc1ccccc1N(C(=O)c1snc(C(N)=O)c1N)C(C(=O)NC1CCCC1)c1ccc2ncccc2c1 (stereo not given)	-7%	18%	-88*	-5%	0%	1%
Oc1ccc(Cc2ccccc2)c2cccnc12	.	-9%	-100*	.	?	3%
